Design in all cases: scale not given: direction of the effect not stated beside the values
The target in assay [1] is Protein translocase subunit SecA (Escherichia coli (strain K12)) (UniProt P10408). Description: Assay to Identify E. coli SecA ATPase Inhibitors. The settings on record: 30 µM. Format: functional.
The target in assay [2] is T1, Ubiquitin-activating enzyme e1, putative (Leishmania donovani (strain BPK282A1)) (UniProt E9BSI1).
T1 sequence (whole entry): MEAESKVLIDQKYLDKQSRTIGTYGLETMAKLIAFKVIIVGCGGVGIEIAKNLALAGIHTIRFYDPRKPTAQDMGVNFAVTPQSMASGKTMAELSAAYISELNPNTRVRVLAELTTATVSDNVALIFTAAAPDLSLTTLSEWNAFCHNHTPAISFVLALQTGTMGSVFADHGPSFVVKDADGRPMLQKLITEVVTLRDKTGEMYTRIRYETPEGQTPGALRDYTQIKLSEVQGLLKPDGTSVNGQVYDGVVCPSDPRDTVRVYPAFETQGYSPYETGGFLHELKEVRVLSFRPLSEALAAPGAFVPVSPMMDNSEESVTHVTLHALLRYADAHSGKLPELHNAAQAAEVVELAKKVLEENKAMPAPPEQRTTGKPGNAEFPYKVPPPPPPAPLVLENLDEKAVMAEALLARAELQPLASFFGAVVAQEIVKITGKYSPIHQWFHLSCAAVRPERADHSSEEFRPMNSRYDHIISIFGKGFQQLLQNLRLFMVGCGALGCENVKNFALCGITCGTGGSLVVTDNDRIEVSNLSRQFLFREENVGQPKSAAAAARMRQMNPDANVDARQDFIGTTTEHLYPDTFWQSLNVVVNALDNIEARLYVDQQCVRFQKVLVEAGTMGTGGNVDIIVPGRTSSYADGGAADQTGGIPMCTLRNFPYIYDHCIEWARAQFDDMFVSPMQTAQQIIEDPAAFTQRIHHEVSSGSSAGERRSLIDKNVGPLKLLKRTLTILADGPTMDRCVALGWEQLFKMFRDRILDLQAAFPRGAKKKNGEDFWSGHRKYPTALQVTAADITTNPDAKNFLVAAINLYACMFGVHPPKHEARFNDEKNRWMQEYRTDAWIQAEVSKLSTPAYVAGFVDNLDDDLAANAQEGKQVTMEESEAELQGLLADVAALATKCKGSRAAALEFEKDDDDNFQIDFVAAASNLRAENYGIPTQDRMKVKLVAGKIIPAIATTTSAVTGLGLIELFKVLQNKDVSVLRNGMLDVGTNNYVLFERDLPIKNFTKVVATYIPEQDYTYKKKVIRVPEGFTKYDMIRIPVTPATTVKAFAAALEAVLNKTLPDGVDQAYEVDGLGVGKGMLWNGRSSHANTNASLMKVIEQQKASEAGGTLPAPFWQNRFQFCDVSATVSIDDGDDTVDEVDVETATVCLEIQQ
Nature of the assay: Leishmania donovani Ubiquitin Activating Enzyme (LdE1). Format: functional. The settings on record: 30 µM.

Assay [3] concerns the target AMP-activated protein kinase, AMPK (Homo sapiens) (UniProt P54646+O43741+P54619+Q9UGJ0+Q9Y478+Q13131+Q9UGI9). Description: AMP-dependent Kinase enzyme assay. An in vitro enzyme assay that detects ADP turnover that is directly proportional to AMPK activity. This uses naive AMPK that is activated during the assay with MK-8722. Format: functional. The conditions noted are these: 30 µM.

Assay [4] deals with Sialic acid-binding Ig-like lectin 9 (Homo sapiens) (UniProt Q9Y336). Description: Hs-Siglec9 ALPHAscreen SOP 20170721. The conditions noted are these: 10 µM. (In general: Bead proximity is the source of the signal in Alpha formats.)
Sequence of Sialic acid-binding Ig-like lectin 9 (Homo sapiens) (Q9Y336 whole entry): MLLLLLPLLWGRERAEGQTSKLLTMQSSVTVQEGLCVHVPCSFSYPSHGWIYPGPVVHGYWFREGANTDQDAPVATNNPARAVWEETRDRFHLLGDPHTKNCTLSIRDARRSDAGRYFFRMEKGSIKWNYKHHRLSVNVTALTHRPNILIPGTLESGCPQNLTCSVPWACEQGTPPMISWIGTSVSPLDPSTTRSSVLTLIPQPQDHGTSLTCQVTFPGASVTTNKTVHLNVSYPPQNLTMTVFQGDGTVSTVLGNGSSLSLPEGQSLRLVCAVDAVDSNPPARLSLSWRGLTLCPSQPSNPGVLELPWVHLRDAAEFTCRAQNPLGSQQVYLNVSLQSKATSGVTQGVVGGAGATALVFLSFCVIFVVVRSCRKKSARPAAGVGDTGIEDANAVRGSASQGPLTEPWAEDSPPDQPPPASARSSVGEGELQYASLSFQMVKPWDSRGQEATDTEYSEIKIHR
Another assay deals with Trypanosoma cruzi. Nature of the assay: Trypanosoma cruzi phosphomannomutase and mannose-1-phosphate guanylyltransferase assay. Format: functional. The settings on record: 10 µM.
Assay [5] concerns the target T2, Arginase-2, mitochondrial (Homo sapiens) (UniProt P78540).
T2 sequence (whole entry): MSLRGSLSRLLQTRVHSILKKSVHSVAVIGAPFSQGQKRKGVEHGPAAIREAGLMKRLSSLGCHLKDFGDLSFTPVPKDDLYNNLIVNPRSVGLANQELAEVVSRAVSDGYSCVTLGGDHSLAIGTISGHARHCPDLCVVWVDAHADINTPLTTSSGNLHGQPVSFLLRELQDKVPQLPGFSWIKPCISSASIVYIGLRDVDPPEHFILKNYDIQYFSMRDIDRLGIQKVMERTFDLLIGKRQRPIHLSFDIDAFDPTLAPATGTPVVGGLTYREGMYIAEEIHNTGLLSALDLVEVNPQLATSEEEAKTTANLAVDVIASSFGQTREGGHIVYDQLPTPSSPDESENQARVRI
Description: in vitro enzyme assay to detect the production of urea directly proportional to the activity of Arginase II. Further: in the data most compounds retested in dose-response had high values. Format: functional. The conditions noted are these: 33.3 µM.

Assay [6] concerns the target T3, Proteasome subunit beta (Trypanosoma cruzi) (UniProt O96673).
T3 sequence (whole entry): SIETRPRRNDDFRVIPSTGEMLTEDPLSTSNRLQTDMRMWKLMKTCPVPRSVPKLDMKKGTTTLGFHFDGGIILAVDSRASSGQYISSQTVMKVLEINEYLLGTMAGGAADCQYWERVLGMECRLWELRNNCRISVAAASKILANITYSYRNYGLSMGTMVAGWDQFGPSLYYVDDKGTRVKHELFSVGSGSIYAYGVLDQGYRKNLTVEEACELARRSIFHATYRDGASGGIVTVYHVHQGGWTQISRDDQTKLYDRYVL
Description: Trypanosoma cruzi proteasome chymotrypsin-like activity (TcProtChymo) assay. Further: in the data most compounds retested in dose-response had high values. Format: functional. The conditions noted are these: 9.37 µM.

The next assay is filed under the species Homo sapiens. Description: To identify inhibition of the IFN signalling (Jak-Stat) pathway via expression of an eGFP reporter gene under the control of an IFN-stimulated response element (ISRE) containing MxA promoter. Format: functional. The settings on record: 30 µM. In general terms: Reporter assays use an easily measured gene product as a stand-in for the process of interest.

Assay [7] has as its target T4, Tyrosyl-tRNA synthetase, putative (Trypanosoma cruzi (strain CL Brener)) (UniProt Q4DSP6).
T4 sequence (whole entry): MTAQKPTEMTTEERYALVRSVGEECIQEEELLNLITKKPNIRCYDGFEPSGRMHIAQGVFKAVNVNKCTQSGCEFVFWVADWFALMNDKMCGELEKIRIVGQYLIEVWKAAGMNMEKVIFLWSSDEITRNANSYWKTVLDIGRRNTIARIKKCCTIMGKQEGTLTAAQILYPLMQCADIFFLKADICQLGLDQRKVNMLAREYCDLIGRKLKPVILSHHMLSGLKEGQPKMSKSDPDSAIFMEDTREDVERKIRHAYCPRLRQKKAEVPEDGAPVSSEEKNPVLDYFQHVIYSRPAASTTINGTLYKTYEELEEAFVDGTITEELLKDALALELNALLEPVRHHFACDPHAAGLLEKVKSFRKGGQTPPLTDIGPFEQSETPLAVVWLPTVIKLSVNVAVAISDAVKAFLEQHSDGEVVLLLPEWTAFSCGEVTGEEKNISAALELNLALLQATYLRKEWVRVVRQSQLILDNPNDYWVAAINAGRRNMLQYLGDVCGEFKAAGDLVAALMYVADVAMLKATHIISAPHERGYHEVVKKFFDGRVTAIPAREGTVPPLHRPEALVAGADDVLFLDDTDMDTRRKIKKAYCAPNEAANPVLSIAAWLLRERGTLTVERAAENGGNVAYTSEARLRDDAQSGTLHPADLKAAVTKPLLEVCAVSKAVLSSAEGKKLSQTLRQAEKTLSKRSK
Nature of the assay: Trypanosoma cruzi tyrosyl tRNA synthetase (TcYRS) _High Tyrosine SOP. Further: in the data most compounds retested in dose-response had high values. The settings on record: 30 µM. Format: functional.

For assay [8], the target named is T4, Tyrosyl-tRNA synthetase, putative (Trypanosoma cruzi (strain CL Brener)). Description: Trypanosoma cruzi tyrosyl tRNA synthetase (TcYRS) SOP. The conditions noted are these: 30 µM. Format: functional.
Assay [9] deals with Chromo domain-containing protein 1 (Saccharomyces cerevisiae (strain ATCC 204508 / S288c) (Baker's yeast)) (UniProt P32657). Description: ScCHD-1 Enzyme Inhibition Assay. Further: in the data most compounds retested in dose-response had high values. Format: functional. The settings on record: 30 µM.
Sequence of Chromo domain-containing protein 1 (Saccharomyces cerevisiae (strain ATCC 204508 / S288c) (Baker's yeast)) (P32657 whole entry, the tested form may be a part): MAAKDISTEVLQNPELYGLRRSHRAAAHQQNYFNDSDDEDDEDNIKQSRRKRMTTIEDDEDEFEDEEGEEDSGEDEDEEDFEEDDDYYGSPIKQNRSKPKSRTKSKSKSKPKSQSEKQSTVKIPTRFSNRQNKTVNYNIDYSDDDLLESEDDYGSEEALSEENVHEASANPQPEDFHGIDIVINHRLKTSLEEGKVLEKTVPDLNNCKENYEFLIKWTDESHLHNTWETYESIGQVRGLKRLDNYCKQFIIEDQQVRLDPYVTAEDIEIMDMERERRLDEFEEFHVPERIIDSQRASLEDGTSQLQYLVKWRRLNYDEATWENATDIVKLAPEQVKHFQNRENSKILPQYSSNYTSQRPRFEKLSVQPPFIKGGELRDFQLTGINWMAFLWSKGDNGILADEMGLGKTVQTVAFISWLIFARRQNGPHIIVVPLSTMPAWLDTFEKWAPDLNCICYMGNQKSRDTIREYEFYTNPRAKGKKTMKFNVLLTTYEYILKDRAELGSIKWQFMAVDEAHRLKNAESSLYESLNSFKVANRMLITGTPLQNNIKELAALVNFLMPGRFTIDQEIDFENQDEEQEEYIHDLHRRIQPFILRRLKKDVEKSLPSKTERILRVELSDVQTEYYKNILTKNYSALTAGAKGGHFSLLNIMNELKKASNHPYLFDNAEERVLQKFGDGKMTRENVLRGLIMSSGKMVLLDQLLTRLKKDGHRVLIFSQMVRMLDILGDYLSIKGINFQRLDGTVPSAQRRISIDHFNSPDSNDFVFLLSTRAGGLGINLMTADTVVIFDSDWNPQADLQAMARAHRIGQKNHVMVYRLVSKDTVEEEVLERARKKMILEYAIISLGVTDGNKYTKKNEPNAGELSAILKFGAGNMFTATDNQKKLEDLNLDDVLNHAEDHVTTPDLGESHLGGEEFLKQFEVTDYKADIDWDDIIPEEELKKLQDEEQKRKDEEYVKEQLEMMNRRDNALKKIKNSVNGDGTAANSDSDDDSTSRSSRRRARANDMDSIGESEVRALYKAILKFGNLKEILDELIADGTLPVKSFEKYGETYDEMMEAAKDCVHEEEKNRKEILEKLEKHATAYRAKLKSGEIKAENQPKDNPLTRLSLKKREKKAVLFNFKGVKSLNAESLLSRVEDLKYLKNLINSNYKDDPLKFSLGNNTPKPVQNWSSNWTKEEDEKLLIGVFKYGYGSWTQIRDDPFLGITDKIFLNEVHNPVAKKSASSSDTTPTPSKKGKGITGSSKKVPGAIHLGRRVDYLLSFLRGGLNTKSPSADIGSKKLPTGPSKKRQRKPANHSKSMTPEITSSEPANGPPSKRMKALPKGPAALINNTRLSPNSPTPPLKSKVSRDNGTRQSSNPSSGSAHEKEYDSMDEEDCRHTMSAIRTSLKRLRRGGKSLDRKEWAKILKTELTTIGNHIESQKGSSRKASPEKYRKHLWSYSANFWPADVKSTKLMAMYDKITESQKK

For some of these results: Measured potencies and affinities stand elsewhere.

Sequence of Protein translocase subunit SecA (Escherichia coli (strain K12)) (P10408 whole entry): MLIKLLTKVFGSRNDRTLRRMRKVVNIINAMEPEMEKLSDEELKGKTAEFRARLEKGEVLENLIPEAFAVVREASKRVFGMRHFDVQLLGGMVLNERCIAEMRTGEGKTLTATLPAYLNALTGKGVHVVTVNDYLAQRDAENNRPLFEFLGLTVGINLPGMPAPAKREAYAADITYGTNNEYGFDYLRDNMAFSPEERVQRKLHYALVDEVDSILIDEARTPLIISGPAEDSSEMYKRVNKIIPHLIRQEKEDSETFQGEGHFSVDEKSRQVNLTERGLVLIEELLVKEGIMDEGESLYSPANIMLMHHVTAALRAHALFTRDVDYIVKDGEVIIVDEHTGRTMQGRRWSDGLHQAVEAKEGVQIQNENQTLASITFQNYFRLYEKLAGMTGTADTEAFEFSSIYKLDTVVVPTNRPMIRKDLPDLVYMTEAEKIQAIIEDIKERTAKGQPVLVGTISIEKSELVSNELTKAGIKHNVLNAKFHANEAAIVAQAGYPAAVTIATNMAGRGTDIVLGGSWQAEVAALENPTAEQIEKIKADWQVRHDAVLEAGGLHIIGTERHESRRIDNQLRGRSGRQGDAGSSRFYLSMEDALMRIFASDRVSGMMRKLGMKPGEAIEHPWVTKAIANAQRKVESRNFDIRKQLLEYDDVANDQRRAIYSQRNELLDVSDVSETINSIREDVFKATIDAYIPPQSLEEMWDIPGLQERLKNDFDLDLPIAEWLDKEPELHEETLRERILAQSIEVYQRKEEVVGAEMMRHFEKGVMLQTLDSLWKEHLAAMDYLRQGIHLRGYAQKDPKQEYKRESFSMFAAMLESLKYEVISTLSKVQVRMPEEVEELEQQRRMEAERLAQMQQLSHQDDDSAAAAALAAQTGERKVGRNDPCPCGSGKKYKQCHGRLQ

In the case of `CCCn1ccc(C(=O)N2CCC(C)CC2)n1`, the Percent Effect in assay [1] was -3.61%; in assay [2], 10.4%; in assay [3] it was 1.17%; in [4], 5.81%; in the assay with Trypanosoma cruzi, 0.295%; in assay [5] it was -44.1%. The Percent Effect in assay [6] was 6.49%; in the assay listed under Homo sapiens it was -8.22%; in assay [7] it was 8.6%; in assay [8], 18.5%; in assay [9] it was -1.29%.
Take `Cc1cc(O)c(OCC(=O)/N=c2\[nH]cc(C)s2)cn1`: the Percent Effect is -5.77% in [1]; 18.4% in assay [2]; 3.17% in assay [3]; 0.981% in [4]; 3.6% with Trypanosoma cruzi; -5.92% in [5]. Moreover, the Percent Effect in assay [6] was 5.85%; in the assay filed under Homo sapiens, -4.26%; in assay [7], 5.32%; in assay [8] it was 10.4%; in [9], -2.08%.
For the compound `CCCn1cc(C(=O)N(C)Cc2nc(-c3ccccn3)no2)c(C)n1`, the Percent Effect is -2.06% in assay [1]; 5.33% in assay [2]; -2.74% in assay [3]; 4.11% in [4]; -2.43% with Trypanosoma cruzi; 4.69% in [5]. Besides, the Percent Effect in assay [6] was 18.8%; in the assay filed under Homo sapiens, 17%; in assay [7], 6.01%; in assay [8], 13.6%; in assay [9] it was -5.18%.
As to `COc1ccccc1CC(=O)NS(=O)(=O)c1ccc(C(N)=O)cc1`, the Percent Effect in [1] was -0.063%; in assay [2] it was 0%; in assay [3] it was 0.334%; in assay [4] it was 0.784%; with Trypanosoma cruzi, -0.374%; in [5] it was 9.25%. Further, the Percent Effect was 1.35% in [6]; -4.28% in the assay listed under Homo sapiens; 3.88% in [7]; -2.44% in assay [8]; -0.229% in [9].
Consider `COCCN1C[C@@H]2CCCO[C@@H]2[C@H](NC(=O)c2cnccn2)C1`, for which the Percent Effect is -1.67% in assay [1]; 8% in [2]; 1.63% in assay [3]; 1.69% in assay [4]; -2.32% with Trypanosoma cruzi; -45.3% in assay [5]. The Percent Effect in assay [6] was 3.59%; in the assay listed under Homo sapiens, -4.03%; in assay [7], 5.21%; in [8], -12.5%; in assay [9], -7.48%.
On to `O=C(CSc1nncs1)N1CCN(Cc2ccc(Cl)s2)CC1`, for which the Percent Effect was -2.74% in assay [1]; 5.48% in assay [2]; 4.99% in assay [3]; 1.5% in assay [4]; 5.88% in the assay with Trypanosoma cruzi; 0% in assay [5]. In addition, the Percent Effect in assay [6] was 18.1%; in the assay listed under Homo sapiens, 16.3%; in assay [7], 4.3%; in assay [8] it was 12.5%; in assay [9], -13.2%.
On to `NC(=O)c1ccc2c(c1)nc1n2CCN(Cc2ccco2)C1`, for which the Percent Effect was -3.62% in [1]; 21.1% in assay [2]; 5.96% in assay [3]; 1.24% in assay [4]; 3.02% with Trypanosoma cruzi; -2.37% in [5]. For the same compound, the Percent Effect turned out to be 9.49% in assay [6]; 1.88% in the assay listed under Homo sapiens; 5.32% in assay [7]; 5.2% in assay [8]; 34.5% in assay [9].
For the compound `Cn1cc(C(=O)N[C@@H]2CN(Cc3cccs3)[C@@H]3CCCO[C@@H]32)cn1`, the Percent Effect in assay [1] is -4.79%; in assay [2], 13.3%; in assay [3], -3.04%; in assay [4], -0.505%; with Trypanosoma cruzi it was 0.579%; in assay [5], -49.6%. Besides, the Percent Effect is 9.74% in [6]; -5.26% in the assay filed under Homo sapiens; 1.04% in assay [7]; 12.5% in assay [8]; -7.8% in assay [9].
As to `CSCCCN1CC[C@@H](NC(=O)c2cnccn2)[C@H](O)C1`, the Percent Effect is -3.48% in assay [1]; 5.41% in assay [2]; -0.599% in assay [3]; 6.12% in [4]; 3.09% with Trypanosoma cruzi; -1.43% in [5]. For the same compound, the Percent Effect in assay [6] was found to be 11.6%; in the assay listed under Homo sapiens it was 5.1%; in assay [7] it was 8.99%; in [8], 19.5%; in [9], 1.39%.
Turning to `O=C1CN(Cc2nnc(-c3ccc(Br)o3)o2)CCN1`, the Percent Effect is -0.248% in assay [1]; 4.17% in assay [2]; -1.21% in assay [3]; -1.55% in [4]; 0.486% in the assay with Trypanosoma cruzi; 1.32% in [5]. Also, the Percent Effect in [6] is 21.2%; in the assay filed under Homo sapiens, -4.7%; in assay [7] it was 7.37%; in assay [8] it was 0%; in assay [9], -3.99%.
For `CC(C)c1ncc(CN2C[C@@H](CN3CCC(CO)CC3)[C@@H](CO)C2)cn1`, the Percent Effect is -3.44% in assay [1]; 8% in assay [2]; -6.42% in assay [3]; 4.65% in assay [4]; 3.02% in the assay with Trypanosoma cruzi; 1.56% in [5]. Besides, the Percent Effect in assay [6] was 19.7%; in the assay filed under Homo sapiens, 10.9%; in assay [7] it was 3.83%; in assay [8], 11.1%; in [9] it was -4.15%.
